Sampled rows, rich in hits. Any-hit rate of the full collection: about 1.4%.
LYPLA2 counter – LYPLA2 inhibitors, primary screen, counter-screen for PME1 inhibitor project, biochemical, fluorescence polarization, FP-Rh probe ABPP; inhibition, % at 5.9 µM; recombinant LYPLA2; 320,000 tested, 0.38% active; AID 2177, 2009; Acyl-protein thioesterase 2 (Homo sapiens), O95372;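 active means inhibition above the screen-wide mean plus 3 SD, limit set per campaign, cut at about 26% in these data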;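 further: 0% = LYPLA2 with DMSO and 100% = wells lacking LYPLA2 enzyme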
Target sequence (O95372 whole entry, looked up): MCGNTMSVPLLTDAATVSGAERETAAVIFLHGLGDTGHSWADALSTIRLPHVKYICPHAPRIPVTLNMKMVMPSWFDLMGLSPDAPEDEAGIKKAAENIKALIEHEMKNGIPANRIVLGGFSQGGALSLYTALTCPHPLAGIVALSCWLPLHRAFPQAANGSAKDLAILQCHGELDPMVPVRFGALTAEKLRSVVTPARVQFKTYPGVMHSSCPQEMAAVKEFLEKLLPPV
EBNA-1 inh – EBNA-1 DNA-binding inhibitors, primary screen, biochemical, fluorescence polarization | inhibition, % at 14.8 µM | 300,000 tested, 0.34% active; in the data active means inhibition above about 28%
LYPLA1 counter – LYPLA1 inhibitors, primary screen, counter-screen for PME1 inhibitor project, biochemical, fluorescence polarization, FP-Rh probe ABPP; Acyl-protein thioesterase 1 (Homo sapiens), O75608; recombinant LYPLA1; inhibition, % at 5.9 µM; 320,000 tested, 0.16% active; AID 2174, 2009;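 active means inhibition above the mean of all tested compounds plus 3 SD, set per campaign, cut at about 14% in these data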;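 further: inhibitors block serine hydrolase probe labeling of LYPLA1 so polarization falls; 0% = enzyme with DMSO and 100% = wells lacking LYPLA1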
Target sequence (O75608 whole entry, looked up): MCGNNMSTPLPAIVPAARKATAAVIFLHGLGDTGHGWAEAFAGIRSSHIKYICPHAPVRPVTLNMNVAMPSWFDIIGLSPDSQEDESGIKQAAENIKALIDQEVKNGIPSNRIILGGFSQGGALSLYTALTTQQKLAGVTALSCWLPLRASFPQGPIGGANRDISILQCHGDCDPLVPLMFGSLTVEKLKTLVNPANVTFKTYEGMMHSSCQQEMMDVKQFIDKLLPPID
LANA-H2A inh – blockers of LANA interaction with H2A/H2B – biochemical, FP readout, HTS, primary screen | Protein LANA1 (Human herpesvirus 8 type P (isolate GK18)), Q9QR71 | cell-free LANA-H2A/H2B peptide, fluorescence polarization | inhibition, % (concentration not given with the values) | 320,000 tested, 0.6% active; in the data active means inhibition mostly above about 10%, no sharp cut-off; inactive means mostly below about 6.7%
ZTA counter – ZTA (EBV) inhibition in EBNA-1 counter-screen; P03206; ZTA-DNA binding, fluorescence polarization; inhibition, % at 11 µM; 320,000 tested, 0.15% active; in the data active means inhibition above about 33%
EBNA-1 confirm – EBNA-1 DNA-binding inhibitors, retest, confirmation, biochemical, fluorescence polarization, triplicate; 830 tested, 35% active; shares compounds with EBNA-1 inh; inhibition, % at 14.8 µM; Recombinant EBNA-1 DBD, Cy5-DNA fluorescence polarization;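 active means mean inhibition across replicates above a set limit taken from the earlier primary screen, cut at about 28% in these data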;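 further: plate controls were EBNA-1 protein with DMSO for no effect and wells lacking EBNA-1 for full effect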
ZTA DNA inh trip – EBV Zta DNA binding inhibitors, counter-screen for EBNA-1 inhibitor project, biochemical, fluorescence polarization, triplicate. shares compounds with EBNA-1 inh. Zta-ZRE DNA binding, Cy5 fluorescence polarization. inhibition, % at 11.1 µM. 830 tested, under 10 active. AID 2328, 2010;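 active means mean inhibition over triplicates above a set limit taken from the primary EBNA-1 screen, cut at about 37% in these data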;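 further: purified full length Zta protein with Cy5 labeled ZRE DNA probe; 0% = Zta with DMSO and 100% = wells lacking Zta protein; inhibitors lower polarization by freeing the labeled DNA probe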
LYPLA1 conf – LYPLA1 inhibitors, retest, confirmation, counter-screen for PME1 inhibitor project, biochemical, fluorescence polarization, FP-Rh probe ABPP. inhibition, % at 5.9 µM. AID 2233, 2010. shares compounds with LYPLA1 counter. 480 tested, 69% active. recombinant LYPLA1;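 active means mean inhibition across replicates above the hit cutoff set in the primary screen, cut at about 15% in these data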;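 further: loss of FP-Rh probe labeling of LYPLA1 seen as lower polarization; 0% = LYPLA1 with DMSO and 100% = wells lacking LYPLA1 enzyme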
LYPLA2 confirm – LYPLA2 inhibitors, retest, confirmation, counter-screen for PME1 inhibitor project, biochemical, fluorescence polarization, FP-Rh probe ABPP | shares compounds with LYPLA2 counter | recombinant LYPLA2 | inhibition, % at 5.9 µM | 1,100 tested, 72% active | AID 2232, 2010;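 active means mean inhibition across replicates above the hit cutoff set in the primary screen, cut at about 26% in these data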;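 further: blocked labeling of the enzyme by serine hydrolase FP-Rh probe lowers polarization; 0% = enzyme with DMSO and 100% = wells lacking LYPLA2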
LYPLA2 ABPP – LYPLA2 inhibitors in proteome, late-stage follow-up, gel-based competitive ABPP, fluorescence, assay provider | shares compounds with LYPLA2 counter | rhLYPLA2 in mouse brain proteome, gel ABPP FP-Rh | inhibition, % at 20 µM | 150 tested, 30% active | AID 652029, 2013;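 active means inhibition of LYPLA2 enzyme probe labeling above about 50%, limit read from the data; inactive means inhibition below that limit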;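 further: loss of FP-Rh probe labeling of the LYPLA2 gel band measured as band density; 0% = DMSO only control band and 100% = blank gel background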
Zta DNA confirm – EBV Zta binding to ZRE DNA, inhibitors, confirmation, biochemical, fluorescence polarization, triplicate; AID 2361, 2010; inhibition, % at 11.1 µM; shares compounds with ZTA counter; 320 tested, 30% active;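 active means mean inhibition across triplicate runs above the hit threshold derived for the original primary screen, cut at about 33% in these data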;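 further: 0% = Zta with DMSO and 100% = wells lacking Zta protein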
EBNA1 counter – EBNA-1 DNA-binding inhibition, counter-screen for ZTA inhibitor project, biochemical, fluorescence polarization; inhibition, % at 14.8 µM; shares compounds with ZTA counter; 320 tested, under 10 active; call rule not given here
Numbers without * were called inactive; / = no result given.

SMILES	LYPLA2 counter	EBNA-1 inh	LYPLA1 counter	LANA-H2A inh	ZTA counter	LYPLA2 confirm	others
Clc1ccc(C(c2ccc(Cl)cc2)n2cc[n+](CC(OCc3ccc(Cl)cc3Cl)c3ccc(Cl)cc3Cl)c2)cc1 (stereo unspecified)	32*	15	22*	-28	-19	43*	LYPLA1 conf=52*
CN1CCN(c2ccc(S(C)(=O)=O)cc2[N+](=O)[O-])CC1	-1	-1	-1	3	-11	/
Cc1nc2cc(C(F)(F)F)ccc2n1C1CCN(Cc2nnnn2Cc2ccc3c(c2)OCO3)CC1	56*	-20	0	-1	3	49*
Cc1nc2cc(C(F)(F)F)ccc2n1C1CCN(Cc2nnnn2Cc2cccs2)CC1	27*	0	-1	-2	4	23
O=C1NC(=O)N(c2ccccc2)C(=O)/C1=C/C=C/c1ccco1	-6	10	1	4	28	/
COc1ccc(-c2csc(NC(=O)COC(=O)Cc3ccccc3)n2)cc1OC	-9	31*	0	0	15	/	EBNA-1 confirm=34*;ZTA DNA inh trip=0
Clc1ccc(COC(Cn2ccnc2)c2ccc(Cl)cc2Cl)cc1 (stereo unspecified)	-2	-6	-2	-6	-15	/
Oc1c(Br)c(Br)c(Br)c(Br)c1Br	56*	/	25*	1	0	58*	LYPLA1 conf=30*
Cc1csc(=N)n1Cc1ccccc1	8	3	-1	1	-10	/
CN(C)C(=O)Oc1noc2cc(Cl)ccc12	2	34*	2	-2	9	/	EBNA-1 confirm=-8;ZTA DNA inh trip=-5
COc1ccc(NC(=O)c2cn(CCC#N)nc2-c2cccc(Br)c2)cc1	1	5	-1	-3	-4	/
CN(C)C(=O)Oc1c(Cl)cc(Cl)c2cccnc12	-1	3	-1	1	-14	/
O=C1NC(=O)C(=Cc2ccc(-c3ccc(F)cc3O)o2)C(=O)N1	7	-8	1	0	-1	/
O=c1cccc2n1CC1CNC[C@H]2C1	-5	-1	-4	0	1	/
COc1ccc(-n2c(/C=C/c3ccc(O)c(O)c3)nc3ccccc3c2=O)cc1	-13	-7	-13	-2	-5	/
CCOC(=O)c1c(NS(=O)(=O)c2ccccc2)n(CCCOC)c2nc3ccccc3nc12	96*	7	83*	1	56*	0	LYPLA1 conf=1;Zta DNA confirm=-4;EBNA1 counter=-10
Cc1nc2c(=O)n(C)c(=O)nc-2n(C)n1	88*	-3	88*	1	46*	95*	LYPLA1 conf=83*;Zta DNA confirm=71*;EBNA1 counter=-7
Cc1nc2ccccc2c(=O)n1-c1ccc(Br)cc1[N+](=O)[O-]	4	-13	-2	6	-17	/
CCN(CC)c1ccc(N=Cc2c(O)n(-c3cc(OC)ccc3OC)c(=O)[nH]c2=O)cc1	3	-17	5	-4	34*	/	Zta DNA confirm=-6;EBNA1 counter=-6
O=C(COc1ccc(Cl)cc1Cl)N1CCN(C/C=C/c2ccccc2)CC1	76*	2	13	-4	14	78*	LYPLA2 ABPP=56*
O=C(COc1ccccc1F)N1CCN(CCN2C(=O)c3cccc4cccc(c34)C2=O)CC1	38*	-6	8	-2	1	35*
O=C(COc1ccc(Cl)cc1)N1CCN(Cc2ccc([N+](=O)[O-])cc2)CC1	57*	-11	9	-1	-2	61*	LYPLA2 ABPP=47
O=C(COc1ccccc1)N1CCN(CCN2C(=O)c3cccc4cccc(c34)C2=O)CC1	16	1	3	-1	-1	/
O=c1[nH]c(=O)n(CCc2ccccc2)c(O)c1C=NCc1ccc2c(c1)OCO2	2	31*	-1	6	-4	/	EBNA-1 confirm=46*;ZTA DNA inh trip=-6
CNc1ccc2nc3ccccc3[n+](C)c2c1	117*	45*	103*	6	83*	94*	LYPLA1 conf=83*
SMILES	LYPLA2 counter	EBNA-1 inh	LYPLA1 counter	LANA-H2A inh	ZTA counter	LYPLA2 confirm	others
COc1cccc(CNCCc2cccc(F)c2)c1OC	-10	0	0	15	-2	/
O=C(O)CC1OCC=C2CN3CCC45c6ccccc6NC4C1C2CC35 (stereo unspecified)	-2	0	-1	0	-12	/
Cc1nc2ccccc2c(=O)n1-c1cccc([N+](=O)[O-])c1	8	-3	3	4	-10	/
CC1(C)NC(=O)[C@H]2CCCN21	-1	1	0	-4	-8	/
COc1ccc(CC2C(=O)NC(=O)N(c3ccccc3)C2=O)c(OC)c1 (stereo unspecified)	1	-2	3	-1	7	/
COc1ccc(OC)c(N2C(=O)/C(=C/c3ccco3)C(=O)NC2=S)c1	30*	103*	-13	-3	75*	-11
c1ccc(OCC2CO2)cc1 (stereo unspecified)	2	/	-5	-10	-3	/
C[n+]1c2ccccc2nc2ccc(NCCO)cc21	63*	22	70*	7	60*	48*	LYPLA1 conf=63*;Zta DNA confirm=48*;EBNA1 counter=27
O=C1C(=O)c2ccccc2-c2ccccc21	85*	5	83*	-12	65*	90*	LYPLA1 conf=85*;Zta DNA confirm=68*;EBNA1 counter=-8
